This note sets out measurements from ChEMBL document CHEMBL1201862, “PubChem BioAssay data set” (2004).

Hit rate of the full screen: of about 400,000 compounds, about 2,100 (0.53%) were called active. Inconclusive results (about 14%) are left out. This is one part of a sample in which actives are shown more often than they occur. The rule behind the calls is not given here.

Sequence of Ataxin-2 (Homo sapiens) (Q99700 whole entry): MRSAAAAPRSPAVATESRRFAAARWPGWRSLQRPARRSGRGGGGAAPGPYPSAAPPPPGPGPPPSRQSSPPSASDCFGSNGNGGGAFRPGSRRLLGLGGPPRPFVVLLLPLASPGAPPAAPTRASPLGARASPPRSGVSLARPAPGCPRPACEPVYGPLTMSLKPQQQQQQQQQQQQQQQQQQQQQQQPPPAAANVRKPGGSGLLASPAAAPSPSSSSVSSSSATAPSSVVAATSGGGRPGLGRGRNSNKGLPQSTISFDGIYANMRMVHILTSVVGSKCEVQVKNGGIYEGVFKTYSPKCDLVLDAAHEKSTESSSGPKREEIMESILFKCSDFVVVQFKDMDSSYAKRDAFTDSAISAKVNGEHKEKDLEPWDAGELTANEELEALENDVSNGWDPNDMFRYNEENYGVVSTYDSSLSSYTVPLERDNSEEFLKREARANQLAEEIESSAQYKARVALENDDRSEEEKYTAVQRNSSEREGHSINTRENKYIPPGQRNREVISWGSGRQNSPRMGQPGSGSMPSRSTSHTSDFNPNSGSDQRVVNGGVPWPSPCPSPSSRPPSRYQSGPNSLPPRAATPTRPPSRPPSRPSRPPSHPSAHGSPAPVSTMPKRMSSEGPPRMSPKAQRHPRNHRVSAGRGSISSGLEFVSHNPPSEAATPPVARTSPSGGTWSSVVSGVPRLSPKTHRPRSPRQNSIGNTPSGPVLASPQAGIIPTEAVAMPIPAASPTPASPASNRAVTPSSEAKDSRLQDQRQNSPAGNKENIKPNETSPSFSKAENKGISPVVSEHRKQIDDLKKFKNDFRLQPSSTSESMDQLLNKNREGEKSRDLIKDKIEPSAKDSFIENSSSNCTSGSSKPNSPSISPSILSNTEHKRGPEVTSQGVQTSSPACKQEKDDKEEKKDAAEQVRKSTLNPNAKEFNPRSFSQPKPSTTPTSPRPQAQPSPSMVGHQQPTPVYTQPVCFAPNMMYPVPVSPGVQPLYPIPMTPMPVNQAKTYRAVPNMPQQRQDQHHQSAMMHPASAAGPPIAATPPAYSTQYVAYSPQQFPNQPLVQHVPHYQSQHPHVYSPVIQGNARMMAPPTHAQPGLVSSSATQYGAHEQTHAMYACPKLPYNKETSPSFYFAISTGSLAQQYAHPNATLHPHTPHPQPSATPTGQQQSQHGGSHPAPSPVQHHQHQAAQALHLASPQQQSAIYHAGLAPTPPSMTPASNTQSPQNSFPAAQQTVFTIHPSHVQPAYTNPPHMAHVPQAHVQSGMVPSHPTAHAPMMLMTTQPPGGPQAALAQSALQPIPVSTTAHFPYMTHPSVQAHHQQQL

The test has as its target Ataxin-2 (Homo sapiens) (UniProt Q99700). Kind of test: qHTS for Inhibitors of ATXN expression. The format is functional. (qHTS replaces the single test concentration by a dilution series.)
As to `CCOc1cc(C2C3=C(CCCC3=O)N(CCC(=O)O)C3=C2C(=O)CCC3)ccc1OS(=O)(=O)c1ccc(C)cc1`, the Potency result is “inactive”.

Consider `CCOC(=O)c1c(C)oc2c1c(C(c1ccccc1)N1CCOCC1)c(O)c1ccccc12` (centres undefined), for which the Potency was 39.8 µM (active).

`CN(C)c1ccc(-c2[nH]nc(O)c2NC(=O)c2ccccn2)cc1`: the Potency was 25.1 µM (active).

Take `CCN1CCN(c2nc(Nc3cc(OC)ccc3OC)nc(Nc3cc(OC)ccc3OC)n2)CC1`: the Potency entry is “inactive”.

With `O=[N+]([O-])c1ccc(-c2nc(Nc3cccc(O)c3)c3ccccc3n2)cc1`, the Potency is 31.6 µM (active). For `CC(=O)NC(=Nc1ccc(C)cc1Cl)Nc1nc(C)cc(C)n1` the value was “inactive”. Then `CCOCCCn1/c(=N/C(=O)c2cccnc2)c(C(=O)OCC)cc2c(=O)n3ccccc3nc21`, with “inactive”. With `O=C(Nc1cc(Cl)ccc1N1CCOCC1)c1cc2ccccc2o1`, the Potency result is “inactive”. For `CC(C)c1ccc(C2=CC(c3cccc(Cl)c3)n3ncnc3N2)cc1` (centres undefined) the value was “inactive”.

On to `COc1ccc(/C=C2/C(=O)ON=C2C)cc1Br`, for which the Potency entry is “inactive”. For `O=C(CCc1ccccc1)NC(=S)Nc1ccccc1Br` the value was “inactive”; for `OC(CN1C2=NCCCN2c2ccccc21)c1ccc2c(c1)OCO2` (centres undefined), “inactive”. Then `COc1cc(C(=O)NCCc2csc(-c3ccc(Cl)cc3)n2)cc(OC)c1OC`, with 28.2 µM (active); and `COc1ccccc1N1CCN(S(=O)(=O)c2ccc(-n3cnnn3)cc2)CC1`, with “inactive”; and `O=C1NC[C@H](Cc2ccccc2)N(C[C@@H]2CCCN2C[C@H](Cc2ccccc2)N2C[C@H](Cc3ccccc3)N(CC3CCCCC3)C(=O)C2=O)C1=O`, with 39.8 µM (active). Then `CCc1cccc(CC)c1NC(=O)/C(C#N)=C/c1ccccc1C(F)(F)F`, with 39.8 µM (active).

On to `COc1ccc(CCNC(=O)C(=O)NCC2OCCN2S(=O)(=O)c2ccc(OC)c(OC)c2)cc1` (centres undefined), for which the Potency entry was “inactive”. Then `O=C(CCC(=O)c1cccs1)NC1CCCCCC1`, with “inactive”; and `Cc1ccc(S(=O)(=O)Oc2ccc(C3C4=C(CCCC4=O)N(CCC(=O)O)C4=C3C(=O)CCC4)cc2Cl)cc1`, with “inactive”; and `CCCCCCSc1ccc(-c2nc3cnccn3c2NC2CCCCC2)cc1`, with “inactive”. For `O=C(CCl)N1CCN2C(=O)c3ccccc3C12c1ccc(Cl)cc1` (centres undefined) the value was 21.2 µM (active); for `Cc1ccccc1N1CC(c2nc3ccccc3n2CCC2CCCCC2)CC1=O` (centres undefined), 35.5 µM (active). For `Cc1cc(-n2cnc(-c3cn(C)nc3C)n2)no1` the value was “inactive”; for `CNC(=O)C(=O)Nc1cc2c3c(c1)CCC(=O)N3CCC2`, “inactive”. Turning to `Cc1nn(-c2ccccc2)c(Cl)c1C(=O)N1CCN(c2ncnc3c2cnn3-c2ccccc2)CC1`, the Potency is 31.6 µM (active). With `COc1ccccc1CNc1nc(NCC2CC2)nc2ccsc12`, the Potency was 15.8 µM (active). Regarding `CCc1cc2c(COC(=O)CCNS(=O)(=O)c3cccc(C(F)(F)F)c3)cc(=O)oc2cc1O`, the Potency result was “inactive”. Then `C=CC[C@H](CC(=O)N[C@H](CO)Cc1ccccc1)C(=O)N[C@@H](COC(=O)[C@@H](CC=C)CC(=O)OC(C)(C)C)Cc1c[nH]c2ccccc12`, with 25.1 µM (active).

As to `CCN(CCCNC(=O)c1cc2cc3ccc(OC)cc3nc2s1)c1cccc(C)c1`, the Potency was 39.8 µM (active). Then `COc1ccc(-c2cc(NC=O)c3ncc(-c4cnn(C)c4)n3c2)cc1`, with “inactive”; and `Cc1cccc(-n2cnc(C(=O)N3CCN(C)CC3)c2)n1`, with “inactive”; and `O=C(Nc1ccc(F)cc1)c1cccnc1NCCc1ccccc1`, with “inactive”. For `O=C(COC(=O)c1cc(O)nc2ccccc12)NCc1ccc(Cl)cc1` the value was “inactive”; for `COc1ccc(/C=N/Nc2ncnc3sc(C)c(C)c23)cc1`, “inactive”; for `O=C(CN1CCCc2ccccc21)Nc1ccccc1[N+](=O)[O-]`, “inactive”. For `Cc1nc(SCc2ccccc2)nc2c1CCC2` the value was “inactive”; for `COc1ccc(S(=O)(=O)N(C)C[C@H]2Oc3c(NC(=O)Nc4ccc(C(F)(F)F)cc4)cccc3C(=O)N([C@H](C)CO)C[C@@H]2C)cc1`, 22.4 µM (active). For the compound `COCCn1c(SCC(=O)NC2CC2)nc2ccccc21`, the Potency entry was “inactive”. Then `COc1ccc2[nH]c3nc(SCc4nnc(-c5ccc(C)cc5)o4)nnc3c2c1`, with 22.4 µM (active); and `N#CC1=C(N)N2C(=C(C#N)C1c1cccc(Br)c1)Nc1ccccc12` (centres undefined), with “inactive”; and `COc1ccc(-c2cc(=O)oc3cc(O)ccc23)cc1`, with “inactive”.

As to `CCOc1ccc(N2CC(C(=O)Nc3ccc(S(=O)(=O)NCC4CCCO4)cc3)CC2=O)cc1` (centres undefined), the Potency result was “inactive”. Then `N=c1c(C(=O)NCC2CCCO2)cc2c(=O)n3ccccc3nc2n1Cc1ccc(Cl)cc1` (centres undefined), with “inactive”; and `CC(C)c1noc(-c2ccccc2OCC(=O)Nc2ccccc2[N+](=O)[O-])n1`, with 39.8 µM (active); and `Cc1ccc(NN2C(=O)C=C(c3ccc(Cl)cc3)C2=O)cc1`, with 28.2 µM (active). For `N=c1n(Cc2ccccc2)c2ccccc2n1CC(O)COc1ccc(Cl)cc1Cl` (centres undefined) the value was 37.7 µM (active); for `CN(C(=O)COC(=O)c1cc(-c2ccc(Cl)s2)nc2ccccc12)C1CCS(=O)(=O)C1` (centres undefined), “inactive”; for `Clc1ccccc1C1=CC(c2ccco2)n2ncnc2N1` (centres undefined), “inactive”. Regarding `COc1ccccc1C(=O)NCCC(=O)N1CCN(S(=O)(=O)c2cccc(Cl)c2)CC1`, the Potency result is “inactive”. For `COc1cc(OC)c2cc(C(=O)N/N=C/c3ccccc3O)[nH]c2c1` the value was “inactive”; for `O=C1c2ccc(Cl)cc2S(=O)(=O)c2cccc(C(=O)N3CCC(Cc4ccccc4)CC3)c21`, 31.6 µM (active). As to `Cc1cccc2sc(N(CCN3CCOCC3)C(=O)CCS(=O)(=O)c3ccccc3)nc12`, the Potency was 39.8 µM (active). Regarding `COC(=O)C1=CN(Cc2cccs2)C=C(C(=O)OC)C1c1ccc(OC)cc1OC`, the Potency entry was “inactive”. `Oc1ccc(C[C@H]2CNCCN2CCc2cc(C(F)(F)F)cc(C(F)(F)F)c2)cc1`: the Potency was 31.6 µM (active). For `CCOC(=O)/C(=C\c1ccccc1)C(=O)CCN1CCOCC1` the value was 42.3 µM (active); for `Cc1ccc(COc2ccsc2C(=O)NN)cc1`, “inactive”; for `O=C(Cn1ncc(Cl)c(Cl)c1=O)Nc1ccc2c(c1)OCO2`, 35.5 µM (active). Then `OCCNc1c2ccccc2nc2c(F)c(F)c(F)c(F)c12`, with “inactive”; and `CCOC(=O)C1(Cc2ccccc2C(F)(F)F)CCN(CC(O)CO)CC1` (centres undefined), with “inactive”.
